Values joined by “and” are separate entries in the source; they are usually repeats but may differ in a detail not shown here. Identical values can stand only once. Results filed as inconclusive are left out. Where a call stands in place of a potency, no number is given. Active and inactive are the calls of the source. Unless noted, the call rests on the fitted dose curve; in most records, active means well fitted cell-killing curve with a large enough effect in the repeat runs (not every such curve was filed as active); inconclusive means weak or mixed curves, or effect the other way; inactive means no such curve, though single readings can be large or run the other way.
Test: qHTS assay to identify small molecule antagonists of the estrogen related receptor signaling pathway with the pleiotropic PPARgamma coactivator (PGC) from Tox21 10K library - cell viability counter screen (AID 1224840); further: nearly all actives have a fitted effect of over 40% in size; further: potency means the concentration at half of the fitted maximal effect
Conditions: PGC/ERR reporter cells viability, CellTiter-Fluor, 17.5 h; series mostly up to 92.4 µM
Outline: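 Following seeding of 2,000 PGC/ERR cells/well and 6 hours' incubation, test compounds were delivered in DMSO. The plates then sat 17.5 hours at 37 C before a fluorogenic live-cell protease reagent (CellTiter-Fluor) was read after 30 min.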

Structure (SMILES) | Potency | viability change, negative = cytotoxic
C=CC(=O)OCC(CO)(COC(=O)C=C)COC(=O)C=C | 6.13 µM (active) and 12.2 µM (active) | –
Cc1nc(-c2ccc3c(c2)CCN(CCC2CCC(NC(=O)/C=C/c4ccc(F)cc4)CC2)CC3)no1 (stereo not drawn) | inactive | –
CNC(=O)c1ccccc1 | inactive | –
Oc1ccc2c(c1)-c1ccccc1C2 | inactive | –
CCC(CN)=C(c1ccccc1)c1ccccc1 | inactive | –
COC(=O)C1=C(C)NC(C)=C(C(=O)OCCc2ccc(N3CCN(C(c4ccccc4)c4ccccc4)CC3)cc2)C1c1cccc([N+](=O)[O-])c1 (stereo not drawn) | inactive | –
C[C@]12CCC(=O)C=C1CC[C@@H]1[C@@H]2[C@@H](O)C[C@@]2(C)[C@H]1CC[C@]2(O)C(=O)COC(=O)CCC(=O)O | inactive | –
NC(=O)CC[C@@H]1NC(=O)[C@H](Cc2ccccc2)NC(=O)[C@H](Cc2ccc(O)cc2)NC(=O)CCSSC[C@@H](C(=O)N2CCC[C@H]2C(=O)N[C@@H](CCCN=C(N)N)C(=O)NCC(N)=O)NC(=O)[C@H](CC(N)=O)NC1=O | inactive | –
COc1cccc(N)c1 | inactive | –
O=c1cccccc1O | inactive | –
CC(C)(C)C(=O)OCOC(=O)[C@@H]1N2C(=O)[C@@H](NC(=O)[C@H](N)c3ccccc3)[C@H]2SC1(C)C | inactive | –
CC(NN)c1ccccc1 (stereo not drawn) | – | -1.05% [at 19 µM] (inactive)
Nc1ccc(N)c2ccccc12 | 54.4 µM (active) | –
CC1(C)CCC(C)(C)c2cc(C(=O)Nc3ccc(C(=O)O)cc3)ccc21 | inactive | –
Nc1cc(C(F)(F)F)ccc1S | inactive | –
Cc1cccc(S(=O)(=O)O)c1C | inactive | –
c1ccc(CSCc2ccccc2)cc1 | inactive | –
COC(=O)c1cc(Cl)ccc1OC | inactive | –
CC[C@@]1(O)C(=O)OCc2c1cc1n(c2=O)Cc2c-1nc1ccccc1c2/C=N/OC(C)(C)C | inactive | –
CCCCCCCC(=O)[O-].CCCCCCCC(=O)[O-].[Zn+2] | inactive | –
O=C(c1ccc(F)cc1)C1CCN(CCn2c(=O)[nH]c3ccccc3c2=O)CC1 | inactive | –
CCCC/C=C/CCCCO | inactive | –
CCCCCCCC[P+](CCCCCCCC)(CCCCCCCC)CCCCCCCC | 10.8 µM (active) | –
CCCCCCCCCCCC[N+](C)(C)CCCCCCCCCCCC | 27.3 µM (active) | –
CC(C)C(C)(C)C(C)(C)C(C)(C)S | inactive | –
CNc1ccc(O)cc1 | 48.5 µM (active) | –
O=C(c1ccc(O)cc1O)c1ccc(O)cc1O | inactive | –
CC(C)CCCCCCCCCCCCCCC(=O)O | inactive | –

Test: qHTS assay to identify small molecule antagonists of the estrogen related receptor signaling pathway with the pleiotropic PPARgamma coactivator (PGC) from Tox21 10K library (AID 1224841; call rule not given here; further: actives are mostly falling curves and most rising ones were filed inactive; nearly all actives have a fitted effect of over 50% in size; further: potency means the concentration at half of the fitted maximal effect)
Conditions: PGC/ERR reporter cell line, ONE-Glo luciferase, 18 h; series mostly up to 92.4 µM
Outline: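 qHTS antagonist format: PGC/ERR cells, 2k/well, compound in DMSO by pin transfer after 6 h attachment, 18 h treatment at 37 C, One-Glo luminescence read at 30 min.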

Structure (SMILES) | Potency
C=CC(=O)OCC(CO)(COC(=O)C=C)COC(=O)C=C | 13.7 µM (active) and 24.3 µM (active)
Oc1ccc2c(c1)-c1ccccc1C2 | inactive
CCc1cc(Cc2cc(CC)c(N)c(CC)c2)cc(CC)c1N | 21.7 µM (active)
CCCCN1C(=O)[C@@H]([C@H](O)C2CCCCC2)NC(=O)C12CCN(Cc1ccc(Oc3ccc(C(=O)O)cc3)cc1)CC2 | inactive
CC(C)(C)C(=O)OCOC(=O)[C@@H]1N2C(=O)[C@@H](NC(=O)[C@H](N)c3ccccc3)[C@H]2SC1(C)C | inactive
CCCC(=O)OC[C@@H](OC(=O)CCC)[C@@H](OC(=O)CCC)[C@H](Cn1c2nc(=O)[nH]c(=O)c-2nc2cc(C)c(C)cc21)OC(=O)CCC | 23.7 µM (active)
CC1(C)CCC(C)(C)c2cc(C(=O)Nc3ccc(C(=O)O)cc3)ccc21 | inactive
Nc1cc(C(F)(F)F)ccc1S | 29.8 µM (active)
CC[C@@]1(O)C(=O)OCc2c1cc1n(c2=O)Cc2c-1nc1ccccc1c2/C=N/OC(C)(C)C | 4.73 µM (active)
O=C(c1ccc(F)cc1)C1CCN(CCn2c(=O)[nH]c3ccccc3c2=O)CC1 | inactive
C[C@@H](NCCCc1cccc(C(F)(F)F)c1)c1cccc2ccccc12 | inactive
CC(C)CCCCCCCCCCCCCCC(=O)O | inactive

Test: qHTS assay to identify small molecule agonists of the estrogen related receptor signaling pathway with the pleiotropic PPARgamma coactivator (PGC) from Tox21 10K library (AID 1224842; active means well fitted activation curve with a large enough effect in the repeat runs; further: nearly all actives have a fitted effect of over 15% in size)
Conditions: PGC/ERR reporter cell line, luciferase ONE-Glo, 18 h; series mostly up to 92.4 µM
Outline: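 PGC/ERR reporter cell line, 2,000 cells per well, incubated 6 h at 37 C before 23 nL compound in DMSO was added. After 18 h at 37 C, One-Glo luminescence read following 30 min at room temperature.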

Structure (SMILES) | Potency
C=CC(=O)OCC(CO)(COC(=O)C=C)COC(=O)C=C | inactive
Oc1ccc2c(c1)-c1ccccc1C2 | inactive
CCc1cc(Cc2cc(CC)c(N)c(CC)c2)cc(CC)c1N | inactive
CCCCN1C(=O)[C@@H]([C@H](O)C2CCCCC2)NC(=O)C12CCN(Cc1ccc(Oc3ccc(C(=O)O)cc3)cc1)CC2 | inactive
CC(C)(C)C(=O)OCOC(=O)[C@@H]1N2C(=O)[C@@H](NC(=O)[C@H](N)c3ccccc3)[C@H]2SC1(C)C | inactive
CCOC(=O)c1nc(C(Cl)(Cl)Cl)n(-c2ccc(Cl)cc2Cl)n1 | inactive
CCCC(=O)OC[C@@H](OC(=O)CCC)[C@@H](OC(=O)CCC)[C@H](Cn1c2nc(=O)[nH]c(=O)c-2nc2cc(C)c(C)cc21)OC(=O)CCC | inactive
Nc1ccc(N)c2ccccc12 | inactive
CC1(C)CCC(C)(C)c2cc(C(=O)Nc3ccc(C(=O)O)cc3)ccc21 | inactive
Nc1cc(C(F)(F)F)ccc1S | inactive
O=C(Oc1cccc2cccnc12)c1ccccc1 | inactive
CC[C@@]1(O)C(=O)OCc2c1cc1n(c2=O)Cc2c-1nc1ccccc1c2/C=N/OC(C)(C)C | inactive
O=C(c1ccc(F)cc1)C1CCN(CCn2c(=O)[nH]c3ccccc3c2=O)CC1 | inactive
CCCCCCCC[P+](CCCCCCCC)(CCCCCCCC)CCCCCCCC | inactive
CCCCCCCCCCCC[N+](C)(C)CCCCCCCCCCCC | inactive
C[C@@H](NCCCc1cccc(C(F)(F)F)c1)c1cccc2ccccc12 | inactive
CNc1ccc(O)cc1 | inactive
CC(C)CCCCCCCCCCCCCCC(=O)O | inactive

Source: PubChem BioAssay (Tox21)
